Screens (PubChem BioAssay)
Shown are actives, neighbours in structure and some others; about 2.3% of the full set was active somewhere.
ADAM10 inh: human ADAM10 inhibitors, primary screen, biochemical, QFRET, HTS | Disintegrin and metalloproteinase domain-containing protein 10 (Homo sapiens), O14672 | recombinant ADAM10, EDANS/DABCYL FRET peptide cleavage, 3 h | inhibition, % at 7 µM | 0.62% of 370,000 active;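 active = inhibition above a per-campaign cutoff equal to the mean of compounds falling between control-based bounds plus 3 SD, cut at about 20% in these data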;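 note: 0% = DMSO wells while the 100% control is not disclosed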
ADAM17 inh: ADAM17 inhibitors, primary screen, biochemical, QFRET. AID 720648, 2013. recombinant ADAM17, EDANS/DABCYL FRET peptide cleavage. 0.83% of 370,000 active. inhibition, % at 6.95 µM;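 active = inhibition above the mean of compounds lying between control limits plus 3 SD, set per campaign, cut at about 8.5% in these data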;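 note: 0% = DMSO-only wells as the low control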
Target sequence (P78536 215-824 limits assumed): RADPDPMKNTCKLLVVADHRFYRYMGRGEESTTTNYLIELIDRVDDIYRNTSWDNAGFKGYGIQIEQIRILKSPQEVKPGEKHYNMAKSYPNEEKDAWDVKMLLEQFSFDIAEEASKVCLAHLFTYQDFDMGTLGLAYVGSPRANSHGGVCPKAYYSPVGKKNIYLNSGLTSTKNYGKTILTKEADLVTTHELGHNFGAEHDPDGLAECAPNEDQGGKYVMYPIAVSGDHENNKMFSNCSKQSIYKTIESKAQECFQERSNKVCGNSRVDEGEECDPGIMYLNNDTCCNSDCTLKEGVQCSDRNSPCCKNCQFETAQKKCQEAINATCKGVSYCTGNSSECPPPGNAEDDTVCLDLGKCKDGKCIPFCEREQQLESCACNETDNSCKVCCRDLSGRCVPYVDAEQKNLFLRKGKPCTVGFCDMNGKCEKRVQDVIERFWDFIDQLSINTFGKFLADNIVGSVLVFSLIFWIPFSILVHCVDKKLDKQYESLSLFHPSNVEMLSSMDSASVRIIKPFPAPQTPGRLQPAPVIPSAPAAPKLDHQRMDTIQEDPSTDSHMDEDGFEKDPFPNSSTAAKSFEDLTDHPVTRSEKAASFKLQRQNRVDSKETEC
KLK7 zymogen act: proKLK7 zymogen activators, primary screen, biochemical, fluorescence intensity; Kallikrein-7 (Homo sapiens), P49862; purified proKLK7, EDANS-DABCYL substrate fluorescence; 100% is mature enzyme control, 0% vehicle; activation, % at 7 µM; 0.9% of 370,000 active;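 active = activation above the mean of all tested compounds plus 3 SD, computed per campaign excluding outliers beyond control limits, cut at about 13% in these data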
V-ATPase pH: regulators of yeast V-ATPase proton pumping, primary screen, pHLuorin cytosolic pH fluorescence. 0.37% of 350,000 active. AID 504577, 2011. response, % at 10 µM. S. cerevisiae; in the data active = response mostly above about 7.3%, no sharp cut-off; inactive = mostly below about 5.4%; note: actives read high
ADAM10 confirm: human ADAM10 inhibitors, confirmation, biochemical, QFRET, triplicate | ADAM10 QFRET peptide cleavage, EDANS fluorescence | inhibition, % at 6.95 µM | shares compounds with ADAM10 inh | AID 743208, 2013 | 1% of 2,100 active;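 active = inhibition above about 20% chosen separately for each screening run, limit read from the data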;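 note: 0% = DMSO wells and 100% = marimastat wells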
ADAM17 counter: ADAM17 inhibitors, counter-screen for ADAM10 exosite inhibitor project, biochemical, QFRET, high throughput | inhibition, % at 6.95 µM | ADAM17 QFRET peptide cleavage, EDANS fluorescence | 0.5% of 2,100 active | shares compounds with ADAM10 inh;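 active = mean triplicate inhibition above the solvent-only control wells' mean plus 3 SD, cut at about 12% in these data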;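 note: 0% = DMSO wells and 100% = marimastat wells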
The depositor's hits bear a star; i = inactive; nt = not tested or not shown.

SMILES	ADAM10 inh	ADAM17 inh	KLK7 zymogen act	V-ATPase pH	ADAM10 confirm	ADAM17 counter
COc1ccccc1C1=NC(c2ccc(C)cc2)N=C1C (stereo not given)	95*	6	1	0	0	0
Clc1ccccc1CSc1nnc(-c2ccccn2)n1Cc1ccco1	21*	8	0	-1	1	0
C=CCCC1CN(Cc2ccc(OC)cc2)S(=O)(=O)c2c(cccc2N2CCCC2)O1 (stereo not given)	2	1	-1	nt	nt	nt
CCOc1ccc(N(CC(=O)NC2CCCCC2)C(=O)Cn2nnc(-c3ccc(C)o3)n2)cc1	3	-1	-1	-3	nt	nt
O=C(CSC1CS(=O)(=O)c2cc([N+](=O)[O-])ccc21)NNC(=O)c1ccccc1 (stereo not given)	24*	6	0	-1	-1	-1
COC(=O)c1ccc(CSc2nc3ccccc3c(=O)n2-c2ccccc2)o1	20*	4	0	4	4	1
Cc1cccc(CCNC(=O)CCc2nc(-c3ccccc3F)no2)c1	20*	4	1	5	1	1
CSc1cccc(NC(=S)NN/C(=N/S(=O)(=O)c2ccccc2)N2CCCC2)c1	-3	-1	1	nt	nt	nt
COC(=O)C1=C(C)N(C)C(=NCc2ccc(OC)cc2)NC1c1cccc(Cl)c1 (stereo not given)	-5	0	0	nt	nt	nt
O=c1[nH]c2cc(C(F)(F)F)ccc2n1-c1cc(C(F)(F)F)ccc1O	20*	3	1	-2	0	-1
CCCCCCCCN1C(=O)N2Cc3ccccc3C2CS1(=O)=O (stereo not given)	-1	2	1	nt	nt	nt
COc1ccccc1-c1csc(C(O)c2cccc(Cl)c2)n1 (stereo not given)	23*	8	1	nt	6	2
Cc1ccc(S(=O)(=O)NCCC2=CCCCC2)cc1C(N)=O	-6	-1	0	-1	nt	nt
CCCC/C=C1/[C@H](c2ccccc2)N(C)C2=N[C@H](c3ccccc3)CC(=O)N21	-4	-3	nt	nt	nt	nt
Cc1cccc(C(=O)NC(=S)N2CCN(C(=S)NC(=O)c3cccc(C)c3)CC2)c1	24*	3	0	-2	1	0
CCCCCCCCN1C(=O)N(Cc2ccc(OC)cc2)S(=O)(=O)c2ccc(F)cc21	-10	-8	0	nt	nt	nt
Cc1ccc(COn2c(-c3ccc(Cl)cc3Cl)nc3ncccc32)cc1	-8	-3	0	10	nt	nt
C=CCC[C@@H](Cc1ccc(F)cc1)C(=O)OC[C@H](Cc1c[nH]c2ccccc12)NC(=O)[C@@H](CC=C)CC(=O)NCCO	25*	7	1	-3	1	0
C#Cc1ccc([C@@H]2C=C(C(=O)N3CCN(Cc4ccccc4)CC3)O[C@H](OCC)[C@H]2CCCO)cc1	24*	4	0	-3	3	1
CCOc1ccc(-c2cc(C(C)=O)c3n(c2=O)CCC3)cc1	-9	-9	0	nt	nt	nt
CCOC1=C2[C@@H](CN(S(=O)(=O)c3ccc(C)cc3)[C@H]2c2cccc3ccccc23)[C@H]2C(=O)N(c3ccccc3)C(=O)[C@H]2C1	21*	6	1	nt	10	3
COc1ccc(NC(=O)CSc2nnc(-c3ccccc3Cl)n2Cc2ccco2)c(OC)c1	14	3	0	0	nt	nt
O=C(CSc1nc2ccc(NC(=O)c3ccccc3C(=O)O)cc2s1)Nc1c(Cl)cccc1Cl	20*	4	-1	-2	0	1
O=c1[nH]c(C2CCN(S(=O)(=O)c3ccccc3F)CC2)nc2c1nnn2Cc1ccc2c(c1)OCCO2	4	0	0	2	nt	nt
COP(N)(=O)C(CC(C)C)NC(=O)OCc1ccccc1 (stereo not given)	-5	-2	0	nt	nt	nt
SMILES	ADAM10 inh	ADAM17 inh	KLK7 zymogen act	V-ATPase pH	ADAM10 confirm	ADAM17 counter
CCCCNS(=O)(=O)/C=C/c1ccccc1CCNC(=O)OC(C)(C)C	-2	-4	0	nt	nt	nt
CSc1ccc(CN(C)C(=O)c2ccc(S(=O)(=O)Nc3ccccc3)cc2)cc1	21*	6	1	-2	1	0
COc1ccc2cc3cc(C(=O)Nc4ccc(F)cc4)sc3nc2c1	-49	-15	nt	nt	nt	nt
COc1ccccc1-c1cc(N)n(S(=O)(=O)c2cccc3nsnc23)n1	23*	4	0	-3	2	-1
O=C(O)c1ccccc1/C=N/NC(=S)NC1CCCCC1	23*	2	0	11	4	1
COc1cc2c(cc1OC)C(c1ccccc1)N(C(=O)c1ccccc1F)CC2 (stereo not given)	21*	-1	0	5	1	0
COc1cccc(-c2csc(N3CCN(CC(=O)NNC(=O)c4ccc(Cl)cc4)CC3)n2)c1	20*	5	0	0	0	0
CC(C)(C)c1ccc(-c2nnc(SCC(=O)NC3CC3)o2)cc1	-9	-1	0	1	nt	nt
COc1ccc(-c2cc(-c3ccc(C)cc3)n[nH]2)c(O)c1	33*	6	0	1	2	2
CCCSC1=C(C#N)C(c2cccs2)C(C(=O)Nc2ccccc2)=C(C)N1 (stereo not given)	28*	6	-3	1	22*	7
Cc1[nH]nc(-c2ccc(O)cc2O)c1-c1ccc(Cl)cc1	20*	7	0	3	2	0
O=C(NCc1ccccc1)OCCN1C(=O)CCC12CCCCC2	-12	-8	0	nt	nt	nt
O=S(=O)(c1ccc(NC(=S)N/N=C/c2ccc(O)c(O)c2)cc1)N1CCOCC1	-4	-3	1	-3	nt	nt
NNc1nc(-c2ccccc2)nc(-c2ccccc2)c1Br	21*	7	-1	-1	3	1
O=c1c2ccccc2n(Cc2ccccc2)n1[C@@H](Cc1ccccc1)Cn1cc(C2CCCC2)nn1	-426	-120	-4	nt	nt	nt
CN(C(=O)c1cccnc1)c1nnc(-c2cccnc2)s1	-12	-8	1	1	nt	nt
CCCC(=O)OC12CCCN(C1)/C(=C/c1ccc(C#N)cc1)C2 (stereo not given)	-15	-3	0	nt	nt	nt
COc1ccc(Cn2c(N)c(C#N)c3nc4ccccc4nc32)cc1	i	i	7	-1	nt	nt
O=C(CNC(=O)c1nc[nH]c1C(=O)N1CCc2ccccc2C1)OCc1ccccc1	22*	3	0	2	0	0
